Laboratory results from PubChem BioAssay (EPA / NIEHS).
Calls of active or inactive are those of the source. How the source made its calls: active means hit-call score of the fitted dose curve at least 0.9, where 1 is the maximum; inactive means score below 0.9.

Legend:
[1] = APR_HepG2_CellCycleArrest_24hr: Apredica 24-hour HepG2 Assay for Cell Cycle Arrest (AID 2282905); conditions: imaging, actives raise or lower the signal;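 further: cell cycle arrest scored as ratio of 2N to 4N nuclear DNA content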
How it was run: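 Readout: Hoechst 33342 nuclear DNA content by high-content fluorescent imaging, six images/well, 20x. Human HepG2 liver cells, 24 hr compound exposure, 0.39–200 uM, final DMSO 0.5% v/v. Gain or loss fitted relative to DMSO baseline.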

[2] = APR_HepG2_NuclearSize_24hr: Apredica 24-hour HepG2 Assay for Nuclear Size (AID 2282907); conditions: high-content imaging, actives raise or lower the signal
How it was run: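 Read-out: nuclear diameter from Hoechst 33342 (2 ug/mL) imaging of fixed HepG2 cells, 20x, six fields/well. Compounds ran at 0.39–200 uM for 24 hr, 0.5% DMSO final. Gain or loss was fitted bidirectionally relative to the DMSO baseline.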

[3] = APR_HepG2_CellLoss_24hr: Apredica 24-hour HepG2 Assay for Cell Loss (AID 2282908); conditions: high-content imaging;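 on AC50: fit in both directions so a hit may be cell loss or gain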
How it was run: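 Read-out: Hoechst 33342-stained nuclei counted by automated fluorescence imaging after formaldehyde fixation and Triton permeabilization. Ten concentrations, 0.39 to 200 uM, duplicate wells, 0.5% DMSO final. Gain or loss of signal fitted relative to DMSO baseline.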

[4] = APR_HepG2_MicrotubuleCSK_24hr: Apredica 24-hour HepG2 Assay for Microtubule CSK Stabilty (AID 2282909); conditions: HepG2 microtubule cytoskeleton imaging, actives raise or lower the signal
How it was run: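 Read-out: alpha-tubulin immunofluorescence intensity by automated high-content imaging of fixed HepG2 cells after 24 h compound treatment. Ten concentrations, 0.39 to 200 uM, in duplicate; DMSO 0.5% v/v. Taxol positive control; DMSO-normalized bidirectional curve fitting.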

[5] = APR_HepG2_MitoticArrest_24hr: Apredica 24-hour HepG2 Assay for Mitotic Arrest (AID 2282910); conditions: high-content imaging, actives raise or lower the signal
How it was run: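 High-content imaging of fixed HepG2 cells labeled with Hoechst 33342 and anti-phospho-histone H3, after 24 h treatment. Ten concentrations 0.39 to 200 uM in duplicate, final DMSO 0.5%; changes fitted both directions relative to DMSO.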

[6] = APR_HepG2_MitoMembPot_24hr: Apredica 24-hour HepG2 Assay for Mitochondrial Membrane Potential (AID 2282911); conditions: imaging, actives raise or lower the signal
How it was run: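 Mitochondrial dye uptake (MitoTracker Red CMXRos, 250 nM, 30 min pre-fixation) in HepG2 after 24 hr compound exposure, 0.39–200 uM; ArrayScan images at 20x, activity fitted in both directions relative to DMSO.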

[7] = APR_HepG2_MitoMass_24hr: Apredica 24-hour HepG2 Assay for Mitochondrial Mass (AID 2282912); conditions: high-content imaging, actives raise or lower the signal
How it was run: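 HepG2, 24 hr dosing, 10 concentrations 0.39–200 uM in duplicate, DMSO 0.5% final. MitoTracker Red CMXRos 250 nM, 30 min pre-fix; 3.7% formaldehyde fix. Imaging-based fluorescence intensity; gain/loss fit vs DMSO baseline.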

[8] = APR_HepG2_p53Act_24hr: Apredica 24-hour HepG2 Assay for p53 Activation (AID 2282913); conditions: high-content imaging, actives raise or lower the signal;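 further: p53 protein immunofluorescence averaged per cell in HepG2 with Hoechst nuclei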
How it was run: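 Following 24 hr dosing of HepG2 at 0.39–200 uM, the cells undergo formaldehyde fixation, Triton permeabilization and multiplexed antibody labeling that includes p53 (Cy5). Signal from the imaging is referenced to DMSO solvent controls.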

[9] = APR_HepG2_CellCycleArrest_72hr: Apredica 72-hour HepG2 Assay for Cell Cycle Arrest (AID 2282914); conditions: high-content imaging, actives raise or lower the signal
How it was run: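 Using multiplexed high-content imaging, HepG2 nuclei stained with Hoechst 33342 (2 ug/mL) were analysed for DNA content after fixation and permeabilization. Treatment lasted 72 hr across 0.39–200 uM in duplicate with final DMSO 0.5% v/v; DMSO served as negative control.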

[10] = APR_HepG2_CellLoss_72hr: Apredica 72-hour HepG2 Assay for Cell Loss (AID 2282915); conditions: high-content imaging
How it was run: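 Cell number comes from Hoechst 33342-labelled nuclei, imaged at 20x after 3.7% formaldehyde fixation. Dosing was 0.39–200 uM, ten concentrations in duplicate, 0.5% DMSO final, for 72 h. Bidirectional fit relative to DMSO baseline.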

[11] = APR_HepG2_P-H2AX_72hr: Apredica 72-hour HepG2 Assay for H2AX Phosphorylation (AID 2282916); conditions: imaging, actives raise or lower the signal;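 further: phospho-histone H2A.x immunostain intensity per cell marking DNA damage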
How it was run: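 Readout: phospho-H2A.x immunofluorescence (FITC secondary) plus Hoechst nuclear stain, high-content imaging at 20x, six fields/well. HepG2, 72 hr compound exposure, 0.39–200 uM, final DMSO 0.5% v/v. Gain or loss fitted relative to DMSO baseline.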

[12] = APR_HepG2_MitoMembPot_72hr: Apredica 72-hour HepG2 Assay for Mitochondrial Membrane Potential (AID 2282917); conditions: imaging, actives raise or lower the signal
How it was run: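 Membrane potential read by MitoTracker Red CMXRos (250 nM, 30 min, pre-fixation) fluorescence imaging of HepG2 after 72 hr exposure. Ten concentrations, 0.39–200 uM, duplicate wells, 0.5% DMSO; fitted in both directions against DMSO baseline.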

[13] = APR_HepG2_MitoticArrest_72hr: Apredica 72-hour HepG2 Assay for Mitotic Arrest (AID 2282918); conditions: high-content imaging, actives raise or lower the signal
How it was run: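 Using high-content imaging of fixed HepG2 cells, phospho-histone H3 signal was measured following a 72 hr incubation with ten-point compound dilutions up to 200 uM. DMSO served as the negative control and baseline for bidirectional curve fitting.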

[14] = APR_HepG2_MicrotubuleCSK_72hr: Apredica 72-hour HepG2 Assay for Microtubule CSK Stabilty (AID 2282919); conditions: HepG2 microtubule cytoskeleton, high-content imaging, actives raise or lower the signal
How it was run: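 High-content imaging of alpha-tubulin staining in fixed HepG2 cells after 72 hr treatment with ten concentrations from 0.39 to 200 uM (0.5% DMSO). Fitting was bidirectional against DMSO; taxol served as positive control.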

[15] = APR_HepG2_StressKinase_72hr: Apredica 72-hour HepG2 Assay for Stress Kinase (AID 2282921); conditions: HepG2 stress kinase (phospho-c-Jun) imaging, actives raise or lower the signal
How it was run: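 Phospho-c-Jun immunofluorescence measured by high-content imaging at 20x, six fields per well; bidirectional curve fitting against DMSO as baseline. Dosing: 0.39–200 uM, 72 h, 0.5% DMSO final.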

[16] = APR_HepG2_MitoMass_72hr: Apredica 72-hour HepG2 Assay for Mitochondrial Mass (AID 2282924); conditions: high-content imaging, actives raise or lower the signal;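 further: MitoTracker Red CMXRos stain intensity per cell imaged as mitochondrial mass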
How it was run: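 Readout is imaged MitoTracker Red (250 nM, 30 min, pre-fixation) signal, fitted bidirectionally against DMSO baseline. Human HepG2 liver cells received compound 0.39–200 uM in duplicate for 72 hr, final DMSO 0.5%.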

[17] = APR_HepG2_NuclearSize_72hr: Apredica 72-hour HepG2 Assay for Nuclear Size (AID 2282925); conditions: high-content imaging, actives raise or lower the signal
How it was run: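 Nuclear size was read by high-content imaging of Hoechst 33342 stain after formaldehyde fixation. Compounds ran 72 h on HepG2 at 0.39 to 200 uM, with final DMSO 0.5% v/v. Curves fitted both directions relative to DMSO control.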

[18] = APR_HepG2_StressKinase_24hr: Apredica 24-hour HepG2 Assay for Stress Kinase (AID 2282922); conditions: HepG2 stress kinase (phospho-c-Jun) imaging, actives raise or lower the signal
How it was run: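 High-content imaging of phospho-c-Jun immunofluorescence in fixed, permeabilized HepG2 cells after 24 h dosing. Ten concentrations, 0.39 to 200 uM, run in duplicate at 0.5% v/v DMSO; gain or loss of signal versus DMSO.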

[19] = APR_HepG2_P-H2AX_24hr: Apredica 24-hour HepG2 Assay for H2AX Phosphorylation (AID 2282920); conditions: high-content imaging, actives raise or lower the signal
How it was run: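 Human HepG2 liver cells, treated 24 hr with test chemicals (0.39–200 uM, final DMSO 0.5% v/v), are fixed and co-stained for phospho-H2A.x and c-Jun with Hoechst. Imaged intensity is fitted in both directions against DMSO controls.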

[20] = APR_HepG2_p53Act_72hr: Apredica 72-hour HepG2 Assay for p53 Activation (AID 2282923); conditions: high-content imaging, actives raise or lower the signal;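 further: average cellular p53 protein immunofluorescence intensity in HepG2 cells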
How it was run: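 Readout: p53 immunofluorescence quantified by automated high-content imaging at 20x, six fields per well, nuclei located via Hoechst. Dosing ran 72 hr over ten concentrations from 0.39 to 200 uM; bidirectional curve fitting against DMSO baseline.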

Measured: AC50

CCCCCc1ccc(N)cc1
not listed: [18] | [19] | [20]
inactive: all other assays above

Cc1cc(F)ccc1-c1cc(N2CC[C@@H](O)[C@H]2CO)ncc1N(C)C(=O)C(C)(C)c1cc(C(F)(F)F)cc(C(F)(F)F)c1
active: [8] 94 µM | [10] 64.7 µM | [11] 57.7 µM | [13] 74 µM
not listed: [18] | [19] | [20]
inactive: all other assays above

OC12N=C(c3ccccc3)SC1Cc1cc(Cl)ccc12 (stereo not drawn)
active: [10] 67.5 µM | [11] 52.1 µM | [12] 0.548 µM | [13] 46.8 µM
not listed: [19] | [20]
inactive: all other assays above

Cc1ncc(CO)c(CO)c1O
not listed: [19] | [20]
inactive: all other assays above

CC(C)(C)c1cc(/C=C2\SC(N)=NC2=O)cc(C(C)(C)C)c1O
active: [1] 64.9 µM | [3] 53.1 µM | [4] 29.5 µM | [5] 52.3 µM | [7] 32.7 µM | [8] 61.7 µM | [10] 32.4 µM | [11] 41.6 µM | [13] 40.3 µM | [14] 27.4 µM | [19] 55.2 µM | [15] 60.5 µM | [18] 60 µM | [16] 86.1 µM
inactive: [2] | [6] | [9] | [12] | [17]

OCCO
not listed: [18]
inactive: all other assays above
